The campaign covered roughly 220,000 compounds. About 2,000 (0.91%) were called active. Another 2% or so got no clear call; they are omitted. Rule as the data show it: inconclusive = inhibition above about 80% without an active follow-up result; inactive = below that; test concentration not stated here. The list is a sample of the results. Potency and affinity values are given separately.

The experiment is described as follows: M. tuberculosis H37Rv growth inhibitors, H37Rv strain (AID 1626).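 Also: bacteria incubated seven days before Alamar blue readout; 0% = bacteria only wells and 100% = bacteria with antibiotic wells.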 The following applies: active compounds read high, concentration not given here.
`CN(CC(=O)Nc1ccc(C#N)cc1)Cc1ccc(Cl)c(Cl)c1`: the inhibition was 11.2% (inactive).

Take `CN(CC(=O)Nc1ccc(Cl)c(Cl)c1)C(=O)/C=C/c1ccc(F)cc1`: the inhibition is -5.59% (inactive).

Consider `CCOP(=O)(OCC)C(Nc1cccc(C(F)(F)F)c1)c1ccc(F)cc1` (centres undefined), for which the inhibition was 0.98% (inactive).

Turning to `c1cc2c(cc1C1=NNC(=NC3CC3)SC1)OCCO2`, the inhibition is -0.26% (inactive).

Turning to `C=CCN=C1NN=C(c2ccc3c(c2)OCCO3)CS1`, the inhibition was -5.3% (inactive).

Take `COc1ccccc1NS(=O)(=O)c1cc(NC(=O)c2ccco2)ccc1N1CCOCC1`: the inhibition was 9.4% (inactive).

Consider `O=c1[nH]c(=O)n(C2CCCCC2)c(O)c1C1NCCc2ccccc21` (centres undefined), for which the inhibition is -2.63% (inactive).

For the compound `COc1cc(NC(=S)Nc2ccccn2)cc(OC)c1`, the inhibition is 14.7% (inactive).

As for `Cc1cc(C)c(C)c(S(=O)(=O)N2CCN(C(=S)NCC3CCCO3)CC2)c1C` (centres undefined), the inhibition was 9.9% (inactive).

Regarding `COc1ccc(C(=O)Nc2cc(Cl)ccc2OC(=O)c2ccc(OC)cc2)cc1`, the inhibition is -1.73% (inactive).

For `O=C(Nc1ccccc1O)c1ccc(Cl)cc1`, the inhibition is -5.68% (inactive).

As for `CN(C)S(=O)(=O)c1cccc(C(=O)OCC(=O)NC2CCCc3ccccc32)c1` (centres undefined), the inhibition was 2.51% (inactive).

For the compound `O=C(CSc1nc2ccccc2c(=O)n1-c1ccccc1)N1CCC1`, the inhibition was -2.38% (inactive).

As to `Cc1ccc(Oc2ccc(C(F)(F)F)cc2[N+](=O)[O-])c([N+](=O)[O-])n1`, the inhibition was 3.08% (inactive).

Take `O=C(Nc1ccc(F)cc1)c1ccccc1Oc1ccc(C(F)(F)F)cc1[N+](=O)[O-]`: the inhibition is -1.92% (inactive).

For `OCCC1CN(Cc2cnc(-c3ccccc3)s2)CCN1C1CCCCC1` (centres undefined), the inhibition is 2.22% (inactive).

As to `COc1ccc(N=C2NN=C(c3ccc4c(c3)OCCO4)CS2)cc1`, the inhibition is -3.14% (inactive).

For the compound `COCCn1c(C)cc(C2=NNC(=Nc3ccc(OC)cc3)SC2)c1C`, the inhibition is -6.04% (inactive).

With `Fc1ccc(N=C2NN=C(c3cc(F)ccc3F)CS2)cc1`, the inhibition was 9.64% (inactive).

Consider `Cc1ccc(C2=NNC(=Nc3ccc(F)cc3)SC2)cc1`, for which the inhibition is 5.11% (inactive).

With `Cc1cccc(N=C2NN=C(c3ccc4c(c3)OCCO4)CS2)c1`, the inhibition is 6.79% (inactive).

Regarding `Cc1cc(C2=NNC(=Nc3ccccc3)SC2)c(C)n1C`, the inhibition is 0.04% (inactive).

As for `O=C(CCC1CCCCC1)NNC(=O)c1cnccn1`, the inhibition is 22.5% (inactive).

On to `CCCS(=O)(=O)c1csc(C(=O)OC)c1N`, for which the inhibition is -5.25% (inactive).

Consider `CS(=O)(=O)c1ccc(C(=O)OCC(=O)NC2CCS(=O)(=O)C2)cc1[N+](=O)[O-]` (centres undefined), for which the inhibition is 2.59% (inactive).

On to `CC(C)c1ccc(/C=N/NC(=O)c2nnn(-c3nonc3N)c2CSC2=NCCS2)cc1`, for which the inhibition was -0.79% (inactive).

For `COc1cc(C(=O)N2CCN(S(=O)(=O)c3ccc(F)cc3)CC2)cc(OC)c1OC`, the inhibition was -4.16% (inactive).

For the compound `CCOC(=O)N1C2=NC(C(=O)OC)=C(C(=O)OC)[C@@H]3N(C)c4ccc(OC)cc4[C@]23C[C@H]1C(=O)OC`, the inhibition was 5.46% (inactive).

Take `CN1CCc2ccccc2CC1=O`: the inhibition was 1.98% (inactive).

As for `N#CC1=C2SCC(O)(c3ccccc3)N2C(=O)CC1c1cccs1` (centres undefined), the inhibition was 3.45% (inactive).

Consider `N#CC1=C2SCC(O)(c3ccccc3)N2C(=O)CC1c1ccccc1` (centres undefined), for which the inhibition is -11.4% (inactive).

Turning to `COC(=O)CSc1nnc(CNC(=O)c2ccccc2F)n1-c1ccccc1`, the inhibition is -1.52% (inactive).

As for `Cc1cccc(N2CCN(C(=O)c3ccncc3)CC2C)c1` (centres undefined), the inhibition is -7.46% (inactive).

Consider `Cc1cccc(N2CCN(C(=O)c3cc(C)oc3C)CC2C)c1` (centres undefined), for which the inhibition is 4.99% (inactive).

Regarding `Cc1cc(C)cc(NC(=S)/C(=C(\[O-])c2ccc(Cl)cc2Cl)[n+]2ccccc2)c1`, the inhibition is 6.94% (inactive).

With `Cc1ccc(S(=O)(=O)N2CCCN(S(=O)(=O)c3ccc4c(c3)OCCO4)CC2)cc1`, the inhibition was 8.01% (inactive).

With `O=C1c2ccccc2S(=O)(=O)c2cc(C(=O)N(c3ccccn3)c3ccccn3)ccc21`, the inhibition was -6.02% (inactive).

Regarding `Fc1ccc(-c2nnc3sc(C4COc5ccccc5O4)nn23)cc1` (centres undefined), the inhibition was 20.6% (inactive).

For `Clc1ccccc1-c1nnc2sc(C3COc4ccccc4O3)nn12` (centres undefined), the inhibition was 3.12% (inactive).

Regarding `O=C(NNc1c(Cl)cccc1Cl)C1CCC1`, the inhibition is -0.74% (inactive).

Take `Cc1cc(N2CCN(C)CC2)nc2ccc(NC(=S)NCCCN3CCN(C)CC3)cc12`: the inhibition is 1.11% (inactive).

As to `CCCCCOc1ccc(/C=c2\sc3nc(=O)c(-c4ccccc4)nn3c2=O)cc1OC`, the inhibition was -2.22% (inactive).

Take `Cc1ccccc1NC(=O)/C=C/c1cccc(C(F)(F)F)c1`: the inhibition is 3.62% (inactive).

For `CCc1ccc(NC(=O)C[n+]2cc(-c3ccc(C)cc3)n3c2CCC3)cc1`, the inhibition is 0.48% (inactive).

Turning to `Cc1ccc(-c2c[n+](CC(=O)Nc3ccc(C)cc3C)c3n2CCC3)cc1`, the inhibition was 2.12% (inactive).

With `Cc1ccc(NC(=O)C[n+]2cc(-c3ccccc3)n3c2CCC3)cc1`, the inhibition was -1.61% (inactive).

Consider `Cc1ccc(-c2c[n+](CC(=O)Nc3ccccc3C)c3n2CCC3)cc1`, for which the inhibition was 5.29% (inactive).

For `O=C(C[n+]1cc(-c2ccc(F)cc2)n2c1CCC2)Nc1nc(-c2ccccc2)cs1`, the inhibition is 78.7% (inactive).

Regarding `Cn1c(NC(=O)C[n+]2cc(-c3ccc(F)cc3)n3c2CCC3)cc(=O)n(C)c1=O`, the inhibition is -5.35% (inactive).

For `CCCCC(=O)OCC(=O)Nc1ccc(C)c(F)c1`, the inhibition is 9.33% (inactive).

Consider `Cc1ccc(NC(=S)N(Cc2cccs2)Cc2cc3cc(C)cc(C)c3[nH]c2=O)cc1`, for which the inhibition is -1.91% (inactive).

As to `Fc1ccccc1CN1CCCN(C(=S)Nc2cccc(Cl)c2)C1`, the inhibition was -6.44% (inactive).

For the compound `c1ccc(-c2nnc(N3CCOCC3)nc2-c2ccccc2)cc1`, the inhibition was 4.29% (inactive).

Turning to `C=CCn1c(=NC(=O)c2cc(Cl)sc2Cl)sc2cc(S(N)(=O)=O)ccc21`, the inhibition is 52.4% (inactive).

Take `COCCn1c(=NC(=O)c2cc(Cl)sc2Cl)sc2cc(S(N)(=O)=O)ccc21`: the inhibition was 17.1% (inactive).

`COc1ccc(Nc2nnc(C)c(=O)[nH]2)c(OC)c1`: the inhibition is 0% (inactive).

In the case of `CCn1cc(C(=O)O)c(=O)c2cc(F)c(N3CCN(C(=O)Nc4ccccc4)CC3)cc21`, the inhibition is 74.6% (inactive).

As to `CCn1cc(C(=O)O)c(=O)c2cc(F)c(N3CCN(C(=S)NC(=O)c4ccccc4F)CC3)cc21`, the inhibition was 62.5% (inactive).

Take `CCn1cc(C(=O)NCc2ccco2)c(=O)c2cc(F)c(N3CCN(C(=O)c4ccco4)CC3)cc21`: the inhibition is 71.1% (inactive).

With `CCn1cc(C(=O)O)c(=O)c2cc(F)c(N3CCN(C(=S)NC(=O)c4ccccc4Cl)CC3)cc21`, the inhibition was 29.7% (inactive).

For `CCn1cc(C(=O)NCc2ccncc2)c(=O)c2cc(F)c(N3CCN(C(=O)c4ccco4)CC3)cc21`, the inhibition was 10.2% (inactive).

Consider `CCn1cc(C(=O)O)c(=O)c2cc(F)c(N3CCN(S(=O)(=O)c4ccc(Br)cc4)CC3)cc21`, for which the inhibition was 13.5% (inactive).

With `CCCCCCC(=O)N1CCN(c2cc3c(cc2F)c(=O)c(C(=O)O)cn3CC)CC1`, the inhibition is 0.13% (inactive).

Turning to `CCn1cc(C(=O)O)c(=O)c2cc(F)c(N3CCN(C(=S)NC(=O)c4ccccc4)CC3)cc21`, the inhibition is 30.7% (inactive).

As usually defined, the inhibition is the drop in the measured response relative to a control, in per cent.

Values taken from PubChem BioAssay AID1626 (SRMLSC, 2009).
